Data from PubChem BioAssay AID720551 (National Center for Advancing Translational Sciences (NCATS), 2013).
About 1,300 (0.38%) of roughly 340,000 compounds were called active.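 Rule for the calls: active = maximum activity change below -70%; inconclusive = maximum activity change between -70% and -50%; inactive = maximum activity change above -50%.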 Many of the other results were omitted from the sample, so actives are more common in it than they were.

What follows are compounds tested against Voltage-gated inwardly rectifying potassium channel KCNH2 (Homo sapiens) (UniProt Q12809) (assay: qHTS for Inhibitors of KCHN2 3.1: Wildtype qHTS). Settings: U2OS, BacMam KCNH2, thallium flux FluxOr; at 1.84 µM; stronger effect = lower value.
Procedure, shortened: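 U2OS cells were transduced with wild-type KCNH2 virus (2.03 x 10^8 / mL) for 4 h at room temperature, then cultured overnight at 37 C. Thallium flux was read with FluxOr dye. Rate constants were normalized to DMSO controls.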
% is set by controls: 0 for no effect and ±100 for the full control effect.

Sequence of Voltage-gated inwardly rectifying potassium channel KCNH2 (Homo sapiens) (Q12809 whole entry, looked up): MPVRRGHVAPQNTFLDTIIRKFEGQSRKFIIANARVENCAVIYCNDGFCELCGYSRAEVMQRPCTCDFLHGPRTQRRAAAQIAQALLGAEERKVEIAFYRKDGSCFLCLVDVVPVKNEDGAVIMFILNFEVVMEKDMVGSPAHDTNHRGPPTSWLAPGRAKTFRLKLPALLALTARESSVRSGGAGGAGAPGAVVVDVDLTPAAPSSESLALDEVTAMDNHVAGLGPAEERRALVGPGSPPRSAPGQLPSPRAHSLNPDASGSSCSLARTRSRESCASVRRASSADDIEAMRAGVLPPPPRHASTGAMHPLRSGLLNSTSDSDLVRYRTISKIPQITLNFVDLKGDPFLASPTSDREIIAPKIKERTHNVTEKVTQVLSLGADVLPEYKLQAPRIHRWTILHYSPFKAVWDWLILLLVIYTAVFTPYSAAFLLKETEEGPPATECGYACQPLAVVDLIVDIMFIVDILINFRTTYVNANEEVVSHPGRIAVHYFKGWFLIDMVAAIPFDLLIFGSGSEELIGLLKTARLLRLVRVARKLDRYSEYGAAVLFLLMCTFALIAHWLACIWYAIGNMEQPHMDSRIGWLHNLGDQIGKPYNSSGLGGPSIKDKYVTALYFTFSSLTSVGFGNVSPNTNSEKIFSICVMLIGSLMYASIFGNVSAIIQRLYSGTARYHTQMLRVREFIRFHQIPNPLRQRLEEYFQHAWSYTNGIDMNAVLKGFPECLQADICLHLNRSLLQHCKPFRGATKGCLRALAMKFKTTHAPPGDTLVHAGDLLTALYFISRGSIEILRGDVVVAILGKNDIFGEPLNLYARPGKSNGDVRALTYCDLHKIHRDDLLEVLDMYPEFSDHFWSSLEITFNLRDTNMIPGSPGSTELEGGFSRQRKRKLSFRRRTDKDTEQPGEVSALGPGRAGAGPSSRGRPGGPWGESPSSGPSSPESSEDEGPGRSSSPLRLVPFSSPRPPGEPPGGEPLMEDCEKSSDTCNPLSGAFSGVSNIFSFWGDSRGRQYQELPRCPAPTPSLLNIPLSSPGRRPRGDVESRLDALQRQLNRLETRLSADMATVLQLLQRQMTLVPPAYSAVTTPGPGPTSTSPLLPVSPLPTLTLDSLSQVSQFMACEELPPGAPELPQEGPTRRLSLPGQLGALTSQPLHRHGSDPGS

SMILES | activity change
CCc1cc(C(=O)c2ccc(OC)cc2)c(NC(=O)CN2CCN(C)CC2)s1 | -79.3% (active)
COC(=O)C[C@H]1C[C@@H]2c3cc(N(C)C)ccc3O[C@@H]2[C@H](CO)O1 | -11.4% (inactive)
Cc1ccc(S(=O)(=O)N2C[C@@H](C)[C@]3(C2)[C@H](O)[C@H](OC(=O)NCc2ccccc2)C[C@H]2C(=O)N(c4ccccc4)C(=O)[C@H]23)cc1 | -2.73% (inactive)
O=C1CN(C(=O)COc2c(Cl)cccc2Cl)c2ccccc2N1 | -143% (active)
Cc1ccc2sc(N(CCN(C)C)C(=O)/C=C/c3cccs3)nc2c1C | -101% (active)
CCN(CC)CCN(C(=O)c1ccc2c(c1)CCCC2)c1nc2c(OC)cccc2s1 | -10.1% (inactive)
COc1ccccc1C(=O)NC(=S)Nc1ccc(N2CCOCC2)cc1 | -8.97% (inactive)
N#CC1(Nc2ccc3c4c(cccc24)CC3)CCCCC1 | -12.6% (inactive)
CN(C)/C=C(/C(=O)c1ccccc1)S(=O)(=O)c1ccc(Cl)cc1 | -7.44% (inactive)
C[C@@H]1CN([C@@H](C)CO)C(=O)CCCn2cc(nn2)CO[C@H]1CN(C)S(=O)(=O)c1ccc(-n2cccn2)cc1 | -21.9% (inactive)
CN(C)C(CNC(=O)c1cccc(S(=O)(=O)N2CCc3ccccc3C2)c1)c1ccccc1 (stereo not given) | 19.3% (inactive)
COc1ccccc1C(=O)NCc1nnc(SC(C)C(=O)Nc2nccs2)n1C (stereo not given) | -5.03% (inactive)
CC1(C)Cc2cccc(OCC(=O)N3CCN(c4ccc([N+](=O)[O-])cc4)CC3)c2O1 | -90.2% (active)
Cc1nn(C)c(Cl)c1CN1CCC(n2nccc2NC(=O)C2CCCC2)CC1 | 26.5% (inactive)
O=C(NCCOc1ccccc1)N1[C@H]2CC[C@@H]1C=C(c1ccc(F)cc1OCc1ccccc1)C2 | 2.38% (inactive)
CCCS(=O)(=O)N1CCC(CCOc2ccccc2)(C(=O)OCC)CC1 | 9.17% (inactive)
O=C1CN(C(=O)COC(=O)c2cnc(Cl)c(Cl)c2)c2ccccc2N1 | 8.42% (inactive)
CN(C)/C=C(/C(=O)c1ccc(Cl)cc1)S(=O)(=O)c1ccccc1 | 0.0109% (inactive)
O=C(OCC(=O)N1CCCCCC1)c1cccc(Cl)c1Cl | 0.263% (inactive)
COc1ccc2oc(C(=O)NCc3ccco3)c(C)c2c1 | 26.9% (inactive)
